40 molecules from the supplement of paper PMC10127200 can be followed below.

Counter-ions that a name gives are not always drawn.

The subject of the test is 786-O. Briefly: Euclidean distance of Cell Painting phenotypic profile (signed KS, 77 features) to DMSO centroid (dimensionless distance); 5 or 10 uM (library dependent); higher = stronger phenotypic change vs DMSO (phenoactivity). As to conditions: 48 h. The essentials: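 Five cancer lines and a healthy fibroblast line received library compounds at 10 or 5 uM (library-dependent, 0.1% DMSO final) for 48 h. Stained cells were imaged confocally at 20X (9 fields/well). Harmony extracted 77 features, each scored as a signed Kolmogorov-Smirnov statistic against same-plate vehicle wells. Profiles were plate-position corrected, correlation-weighted and replicate-averaged at the top dose. Phenoactivity is the Euclidean distance from each profile to the median vehicle profile.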
As to `Cn1cnc2c1c(=O)[nH]c(=O)n2C` [Theobromine], the Euclidean distance came to 0.718. Turning to `Nc1nc(OCc2cc(Br)cs2)c2[nH]cnc2n1` [Lomeguatrib], the Euclidean distance came to 1.07.

As for `Cc1nnc(SCC2=C(C(=O)O)N3C(=O)[C@@H](NC(=O)Cn4cnnn4)[C@H]3SC2)s1` [Cefazolin Sodium], the Euclidean distance worked out at 0.929. The figure for `c1ccc2[nH]c(-c3cscn3)nc2c1` [Thiabendazole] is 1.16; for `CCC(Cc1c(I)cc(I)c(N)c1I)C(=O)O` (stereo not given) [Iopanoic acid] it is 0.512. In the case of `CCOC(=O)[C@H](CCc1ccccc1)N[C@H]1CS[C@H](c2cccs2)CN(CC(=O)O)C1=O` [Temocapril HCl], the Euclidean distance is 0.717.

`C[C@]12CC[C@@H]3c4ccc(O)cc4C[C@@H](CCCCCCCCC[S+]([O-])CCCC(F)(F)C(F)(F)F)[C@H]3[C@@H]1CC[C@@H]2O` (stereo not given in full) [Fulvestrant] yielded an Euclidean distance of 1.83. The molecule `N#CC[C@H](C1CCCC1)n1cc(-c2ncnc3[nH]ccc23)cn1` [Ruxolitinib Phosphate] showed an Euclidean distance of 1.96. The figure for `C[S+](CC[C@H](N)C(=O)[O-])C[C@H]1O[C@@H](n2cnc3c(N)ncnc32)[C@H](O)[C@@H]1O` (stereo not given in full) [Ademetionine] is 0.708; for `OC[C@@H](O)[C@@H](O)[C@H](O)[C@H](O)CO` [D-Mannitol] it is 1.14. The figure for `COC(=O)c1ccc(O)cc1` [Methyl 4-hydroxybenzoate] is 0.944; for `CCCCC1C(=O)N(c2ccccc2)N(c2ccccc2)C1=O` [Phenylbutazone] it is 0.905.

In the case of `Cc1nc2n(c(=O)c1CCN1CCC(c3noc4cc(F)ccc34)CC1)CCCC2` [Risperidone], the Euclidean distance was determined as 1.21. In turn, `CC[C@H](C)C(=O)O[C@H]1C[C@@H](C)C=C2C=C[C@H](C)[C@H](CC[C@@H]3C[C@@H](O)CC(=O)O3)[C@H]21` [Lovastatin] gave an Euclidean distance of 1.17. With `COc1ccccc1O` [Guaiacol], the Euclidean distance was 0.884. The figure for `O=C(O)c1cn(-c2ccc(F)cc2)c2cc(N3CCNCC3)c(F)cc2c1=O` [Sarafloxacin HCl] is 1.11; for `NS(=O)(=O)NCCNc1nonc1/C(=N/O)Nc1ccc(F)c(Br)c1` it is 1.34; for `O=C1C(O)=C([C@H]2CC[C@H](c3ccc(Cl)cc3)CC2)C(=O)c2ccccc21` [Atovaquone] it is 1.3.

In turn, `C=CC(=O)N1C[C@H](Nc2ncnc3[nH]ccc23)CC[C@@H]1C` showed an Euclidean distance of 1.27. The figure for `CC(C)(C)OC(=O)N[C@H]1CCCCC/C=C\[C@@H]2C[C@@]2(C(=O)NS(=O)(=O)C2CC2)NC(=O)[C@@H]2C[C@@H](OC(=O)N3Cc4cccc(F)c4C3)CN2C1=O` [Danoprevir (ITMN-191)] is 1.4; for `Cc1cc(-n2c(=O)[nH]c(=O)n(C)c2=O)ccc1Oc1ccc(SC(F)(F)F)cc1` [Toltrazuril] it is 1.07; for `CC(COc1ccccc1Cc1ccccc1)N1CCCCC1` (stereo not given) [Benproperine phosphate] it is 1.67.

`CCOC(=O)C1=C(COCCN)NC(C)=C(C(=O)OC)[C@@H]1c1ccccc1Cl` [Levamlodipine] returned an Euclidean distance of 0.971.

In turn, `COc1ccccc1OCC(O)CO` (stereo not given) [Guaifenesin] showed an Euclidean distance of 1.05. Regarding `COCCOC(=O)C1=C(C)NC(C)=C(C(=O)OC(C)C)C1c1cccc([N+](=O)[O-])c1` (stereo not given) [Nimodipine], the Euclidean distance stood at 1.59. The figure for `COC(=O)C1=C(C)NC(C)=C(C(=O)OCCN(C)Cc2ccccc2)C1c1cccc([N+](=O)[O-])c1` (stereo not given) [Nicardipine HCl] is 1.27. As for `CC#CC(=O)N1CCC[C@H]1c1nc(-c2ccc(C(=O)Nc3ccccn3)cc2)c2c(N)nccn12` [Acalabrutinib (ACP-196)], the figure is 0.929. The figure for `COc1cc(Nc2ncc(F)c(Nc3ccc4c(n3)N(COP(=O)(O)O)C(=O)C(C)(C)O4)n2)cc(OC)c1OC` [R788 (Fostamatinib) Disodium] is 1.37; for `CC(C)(C)c1nc(-c2cccc(NS(=O)(=O)c3c(F)cccc3F)c2F)c(-c2ccnc(N)n2)s1` [Dabrafenib Mesylate] it is 1.18. As for `COc1ccc2cc([C@H](C)C(=O)O)ccc2c1` [Naproxen], the Euclidean distance worked out at 0.797. `NCCS` [2-Aminoethanethiol] registered an Euclidean distance of 1.12. Molecule `Cn1cc(Nc2nccc(N3C[C@H]4CC[C@@H](C3)N4C(=O)[C@@H]3CC3(F)F)n2)cn1` came in with an Euclidean distance of 1.66. As to `CCN(CC)CCOC(=O)c1ccc(N)cc1` [Procaine HCl], the Euclidean distance was 0.661.

`O=c1c(O)c(-c2ccc(O)c(O)c2)oc2cc(O)ccc12` [Fisetin] showed an Euclidean distance of 0.642. Consider `CC(C)NCC(O)COc1ccc(CC(N)=O)cc1` (stereo not given) [Atenolol], for which the Euclidean distance stood at 1.33. In turn, `CO[C@@]1(NC(=O)Cc2cccs2)C(=O)N2C(C(=O)O)=C(COC(N)=O)CS[C@@H]21` [Cefoxitin sodium] displayed an Euclidean distance of 1.26. The figure for `CCOC(=O)CCNc1cc(N2CCc3ccccc3CC2)nc(-c2ccccn2)n1` is 2.

Consider `COC(=O)[C@]12CCC(C)(C)C[C@H]1[C@H]1C(=O)C=C3[C@@]4(C)C=C(C#N)C(=O)C(C)(C)[C@@H]4CC[C@@]3(C)[C@]1(C)CC2` [Bardoxolone Methyl], for which the Euclidean distance amounted to 5.4. As for `Nc1cc(F)ccc1NC(=O)c1ccc(CNC(=O)/C=C/c2cccnc2)cc1` [Tucidinostat (Chidamide)], the figure is 3.36; as for `Clc1ccc2c(c1)CCc1cccnc1C2=C1CCNCC1` [Desloratadine], 1.38.
